From PubChem BioAssay AID1347426 (Functional Genomics Laboratory (NCATS/FGL), 2020)
The campaign covered roughly 31,000 sequences. About 1,400 (4.5%) were called active.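 Rule for the calls: active = median seed-adjusted z-score above 1 or below -1; inactive = the rest.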 Shown is part of a subset that was picked to be rich in actives.

Assay: Novel Modifiers of Survival Motor Neuron (SMN) Protein: Gene Identification via Genome-wide siRNA Screen;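 note: luminescence tracks full-length SMN protein made from the SMN2 reporter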
Conditions: HEK293T SMN2-luciferase reporter, siRNA knockdown, 72 h; actives lie on both sides
Excerpt: Spinal muscular atrophy (SMA) is the most common neuromuscular autosomal recessive disorder and one of the leading genetic causes of infant death. SMA results from mutations inducing loss of function or deletion in the survival of motor neuron-1 gene (SMN1), leading to deficiency of the survival motor neuron (SMN) protein. Although a second nearly identical gene, SMN2, is retained in humans, its expression primarily produces an aberrantly spliced isoform that is largely unstable and quickly degraded. We performed a genome-wide RNAi screen using a cell-based reporter assay to identify genes and pathways that modulate SMN protein stability. The screen identified over 200 genes that led to the greatest increase or decrease in luciferase expression.
Using HEK293T cells stably expressing a luciferase reporter that combines the promoter and splicing based cassettes in tandem with the major portion of the native SMN2 cDNA with luciferase, we performed a genome-wide RNAi screen to identify modulators of SMN protein levels. Luciferase is expressed when full-length SMN protein is generated with luminescence signal proportional to SMN protein levels. Our luciferase-based reporter assay was used to screen Ambion Silencer Select Human Druggable Genome siRNA library (10418 genes, 3 unique siRNAs per gene) using lipid-based reverse transfection.
Briefly, 1 pmol of each siRNA was spotted to a well of a 384-well plate (Corning, Corning, NY) and 20 microL of serum-free DMEM containing […] of Lipofectamine RNAiMax (Life Technologies, Carlsbad, CA) was then added to each well. Transfected cells were maintained at 37 degrees C in 5% CO2 for 72 hours, 20 microL of ONE-Glo Reagent (Promega) was added to wells for luciferase quantification. Raw luminescence reads were normalized to Ambion(R) Silencer(R) Negative Control #2 siRNA, then log10 transformed. A robust statistical measure of median absolute deviation (MAD) to standardize siRNA activities from each screen. Common Seed Analysis was used to help prioritize clean hits as opposed to those appearing to arise from seed based off-target effects. Candidate modulators were defined as the genes having a MAD score greater than 1.0 or less than -1.0.

Sequence | median seed-adjusted z-score
CCAAGGUUUUGGAUAGCAATT against RHBDL2 | 0.0701 (inactive)
CCUAUUCCCGAAGCCGUUATT against PLAUR | -0.118 (inactive)
ACACCUCUCCGGACACCAATT against IRF3 | 0.0117 (inactive)
GAGCACGACUGAAAAUGUATT against PTS | -0.103 (inactive)
CCCUGUCAUCUAUGCUCUATT against CNR2 | 0.33 (inactive)
ACAACGUGGUGAGAUGCAATT against LOXL1 | 0.0435 (inactive)
CAUUCGAUCUAGCAAAUUATT against TUBB1 | -0.289 (inactive)
AAUUCGAUAUGUUCAGCAATT against GPX4 | -1.18 (active)
ACUCUAUCCUUGCUUUGCATT against ZNF219 | 0.127 (inactive)
CAAGUUCUAUCACUCCUUUTT against IRX2 | -0.409 (inactive)
AGAAUCGUGUGGAAAAAGATT against PARK7 | -0.357 (inactive)
CACUUAUACUAAGCACCAATT against CCNB1 | 0.163 (inactive)
UCCUUGUUGUGGACAGGGATT against SPINK4 | -0.0134 (inactive)
GAACUGCUCAGGACUAUAATT against TBRG1 | -1.47 (active)
GAAUCUACCUUGCUGCUCATT against G6PC | -0.628 (inactive)
GGCUGUCUGCUGUACGAGATT against NEK6 | -0.674 (inactive)
GCUUAUUUAUGUAUCAAUATT against ADRB1 | 1.06 (active)
CUUCCUGGGUGUAAUGUUATT against IGSF1 | 0.258 (inactive)
CUAUAGUGGUUCAUCACAATT against GCNT1 | 0.463 (inactive)
CUACCAGGAUGUUGAUAAATT against ZNF761 | 0.291 (inactive)
GACUCAUACCAAUCACGAATT against JMJD1A | 0.466 (inactive)
CGUCUAAUGCUGCUCCACATT against AGPAT1 | -1.38 (active)

Sequence | median seed-adjusted z-score
ACUUGGAUCAUUUCCCUGATT against SLC13A5 | 0 (inactive)
GGAAAUCUCGGAGAUCACATT against MLYCD | -0.154 (inactive)
GCAAGUUGGAAGACCGGAATT against XPO5 | -0.031 (inactive)
GGACUAAACUACCUCCAAATT against KCNE3 | -1.33 (active)
GCUUCAUUGUGGACCGGCATT against GALNTL4 | 0 (inactive)
GCAUCGUCAAGGAUUGGAATT against ACTR1A | 1.28 (active)
GAAGCUACAUGGGAAGUGUTT against SIRT7 | -0.427 (inactive)
GGCAGAUCCUGACCUUUGATT against PRMT7 | 0.204 (inactive)
CCUACGUUACUUUCCCUCATT against FOXD4L6 | -0.137 (inactive)
GCUUUGUGGUGUGGAGUAUTT against LTB4R | 0.498 (inactive)
GAGCGGACAUGAUAAGCAUTT against CD302 | 0.0818 (inactive)
GGAACACGCAUGUCUGGAATT against NOS1 | 0.0195 (inactive)
GCCUCGCUGUGAUCUGAUUTT against CACNG6 | -0.0499 (inactive)
CAUGGAAGAUCUGACCAUATT against MEOX2 | 1.36 (active)
AGCCUGUAGCUUAAACUUATT against KCTD12 | 0.431 (inactive)
GUCUAGAUGAUCACAAGUATT against PSMD1 | -1.61 (active)
CGCAAAAGGCUACCACGAATT against CD300LF | -0.264 (inactive)
AUAACUACCUGAUCAAGAATT against YWHAG | 1.98 (active)
GCUGCAUUGUGGGUGAUGATT against PTGIR | -0.0806 (inactive)
CAAAAGUAUUCUUAGGAAATT against SLC25A15 | -0.0116 (inactive)
CGCUGAAACCCGAUUCCUATT against ANPEP | 0.252 (inactive)
GCAUGAGUAUCUAUGACGATT against ATP5C1 | -0.0179 (inactive)

Sequence | median seed-adjusted z-score
GGACAGAUCUUACCCAUCUTT against TRIM59 | 0.941 (inactive)
ACGGUUCGCUGAAAAAGAATT against PITX3 | 0 (inactive)
GCUUCGAAUGGAUCUAGAATT against MYH8 | 0.0648 (inactive)
CCCAAUAUGUGCGGAUUAATT against DSC3 | 0.18 (inactive)
GUUCAUGCAUGGGUGGAAATT against CD200R2 | -0.772 (inactive)
GAGCAAUGCUGACUAUCAATT against CNOT7 | 0.716 (inactive)
GGCGAACAGUUCUACAUGUTT against IFT57 | -1.1 (active)
CCAACUGUGUGGCAGAACGTT against FKBP9L | 0.666 (inactive)
GCUCUUGGAUUAAAAGGUATT against STAR | 0.478 (inactive)
GCAAGGACCCAACAACCAATT against TTC9 | -0.173 (inactive)
CGACACUUUCUAUCGACAATT against UBA3 | 0.605 (inactive)
GGAUCAUGCUAAAAGGAGATT against SNRPE | -2.77 (active)
GGGACCAAAAUCAAUGAAATT against PCBP3 | -0.0373 (inactive)
GCAGUUCGAGAAGAACUUUTT against LMBR1 | 0.236 (inactive)
CCAUUAUUGCUGCCCGGAATT against PGM5 | -0.0543 (inactive)
CCUCAACUCUUAUAUUACATT against ZNF595 | 0.102 (inactive)
GAAACCAUCGGGAAGAUUUTT against VWA2 | 0.584 (inactive)
GCAUCACGCUCUCGAAGCATT against PTBP1 | 0.578 (inactive)
AGCUGGGCUUUAUCGUGGATT against P2RX2 | 0.0454 (inactive)
AGAUACUCACGGACAUUAUTT against COASY | 0 (inactive)
GAAGCAGUGCCAAUGAACATT against TCEB2 | 1.28 (active)
CCUCGAUAUUUUAACCUUUTT against EID2 | -1.04 (active)

Sequence | median seed-adjusted z-score
UGAGCAGUGAGAACCCAUATT against PEAR1 | 0.071 (inactive)
GCAAGUGACUGCUAUCAAUTT against GRIA2 | -1.02 (active)
GCAGAGACACCUUGAAGUATT against GAD1 | 0.101 (inactive)
GCCGAACUAUCUGAGAAUATT against PCDH1 | -0.514 (inactive)
CGAAAUACGUGGAACUCAUTT against ACE | 0.0874 (inactive)
AAAUCAAGAUUCUUACUGATT against TPM3 | 0.111 (inactive)
GCAGGUAGCUCAUAUGUUUTT against WDR31 | 0.796 (inactive)
GGAGACCAACUGCAACUUUTT against ZACN | 0.065 (inactive)
GGCGAAGAGGGAUCAAGUATT against ZNF24 | 0.388 (inactive)
CCACAUCUCUACUCGUGAATT against ULK4 | 0.0834 (inactive)
GUCCGAGUGUGGUUCUGUATT against POU5F1 | 0.0495 (inactive)
AGAGAGUGGUUUUUCCUCCTT against WWP2 | -0.685 (inactive)
GAGAAGAACUCGUACCUCUTT against ZNF783 | 0.284 (inactive)
GAGUGUUCAGCAAACCGUATT against MED20 | -1.66 (active)
GCCCUUGCCUUAUUGCUGATT against MED20 | -1.66 (active)
GGAUGUUAGUAAACUCUCUTT against PSMA4 | 0 (inactive)
GGGCUGUUAUUUCAAGAAATT against GALNT13 | -0.0149 (inactive)
GGAUCGGGUUUACUCAGAATT against ACTR6 | 0.189 (inactive)
GGACGACCGUGUAUAGUUUTT against RFESD | -0.503 (inactive)
CAAAAGGACAAAUCAACGATT against DDAH1 | 0.138 (inactive)
CAGUCUUCAUUGCUACUAATT against NFE2L2 | -0.596 (inactive)
GCCUUAAGAUCUCGGCGUATT against PTPRK | 0 (inactive)

Sequence | median seed-adjusted z-score
CAGCACUAUUAGACAGGAATT against ZBTB40 | 0.187 (inactive)
GGAUUACAGUGUCCAAAGATT against ADRA1A | -1.06 (active)
GCAAUUUGCUGUUGCCGAATT against RHBDD1 | 0.00277 (inactive)
GAGUCACUUCUAAUAAACATT against FOLR2 | -0.0835 (inactive)
CCCUACAUAGGAAACCUGUTT against PKD1L2 | -1.17 (active)
GCCCUGCAUUUGCGAUGAATT against ZNF169 | 0 (inactive)
GGAUUUAUCAGAACCUUUATT against SLC25A15 | -0.0116 (inactive)
GCAGUAAUAUUUAUCUCUUTT against SUCNR1 | 0 (inactive)
GAAGGAAUGAAAUCCGGAATT against TRIM8 | -0.296 (inactive)
GGACAAGAAGCAAAUGACATT against OLIG2 | 0.00944 (inactive)
GGACCUGCAUAUGAAAGUATT against PCDH8 | -1.03 (active)
CGACAAUUCUUCUAGACAATT against TTC3 | -1.17 (active)
GAAAGACGAGCUUUACCUATT against GSK3A | 0.248 (inactive)
CCAUGUAUCUGAGUGAUCATT against ERC2 | 0.172 (inactive)
GAAAAUCUAUCAGAACAUUTT against RAB14 | -0.0567 (inactive)
CCAAGAAACUGCGAGACAATT against CNGA2 | -0.0447 (inactive)
GCAAGAUGCAUGCUCAUGATT against ZNF142 | 0.111 (inactive)
GGAUGUAUGACAUCUGUAATT against STC1 | -1.36 (active)
CAACUUUGAGGUAAAGUCATT against PRPF19 | -0.485 (inactive)
CCAUCCUUCAGGCGAAUUATT against ACTR8 | -0.366 (inactive)
